Here are results for five compounds from PubChem BioAssay.

One assay has as its target Albumin (Bos taurus) (UniProt P02769). As to the kind of experiment: bovine serum albumin binders on microarray, profiling panel, artefact control for SMM control protein annotation, biochemical, small-molecule microarray, Alexa647 label, 635/667 nm fluorescence (AID 1118).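 Note: score merges 667 nm emission intensity and signal-to-noise per printed compound spot.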 The note with it: BSA-A647 binding, fluorescence 635 nm, higher = more signal.
Assay [1] is described as follows: small-molecule microarray binders of probe aXIP, primary screen, biochemical, NeuroSMM set, 635/667 nm fluorescence (AID 1119).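 Note: probe is the protein aXip251-270 applied at 1 µg/mL to compound-printed slides; binding of probe to printed compounds measured as 667 nm fluorescence plus signal to noise.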 The note with it: higher = more signal, called active from +8 up or from −8 down.
The nature of assay [2]: small-molecule binders of probe aNOTCH3, primary screen, biochemical, small-molecule microarray, 635/667 nm fluorescence (AID 1120).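 Note: probe is a biotin-tagged antibody raised against NOTCH3 rather than NOTCH3 protein; score merges spot fluorescence near 667 nm with spot signal to noise.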 Conditions: higher = more signal.
Assay [3] is described as follows: small-molecule binders of probe aNOTCH2, primary screen, biochemical, small-molecule microarray, 635/667 nm fluorescence (AID 1121).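 Note: score merges feature fluorescence read at 667 nm with its signal to noise.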 Conditions: higher = more signal.
Assay [4] deals with Carbonic anhydrase 2 (Homo sapiens) (UniProt P00918). The experiment in a line: CAII small-molecule binders, profiling panel, biochemical, small-molecule microarray, Alexa647-labelled CAII (AID 1122). Conditions: CAII-A647 binding fluorescence, higher = more signal.
A short description of assay [5]: COS7 lysate on small-molecule microarray, probe aHis, 635 nm (AID 1123).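 Note: z-score combines 667nm fluorescence intensity with signal-to-noise per printed compound spot.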 The note with it: COS7 cell lysate, fluorescence, higher = more signal.
The nature of assay [6]: compound binding in COS7 lysate, probe aLAP1, primary screen, cell lysate, small-molecule microarray (AID 1124).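 Note: lysate comes from COS7 cells expressing LAP1 and is applied at 0.3 µg/mL; score merges spot fluorescence near 667 nm with signal-to-noise over triplicate slides.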 Conditions: probe aLAP1, fluorescence, higher = more signal.
The next assay concerns Sam68 (KHDRBS1). As to the kind of experiment: Sam68 small-molecule binders, primary screen, biochemical, small-molecule microarray, 635 nm fluorescence (AID 1125).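 Note: score merges 667 nm channel intensity with signal to noise over triplicate slides.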 Conditions: small-molecule microarray binding, higher = more signal.
Assay [7] relates to Chordin-like protein 2 (CHRDL2). The experiment in a line: CHRDL2 small-molecule binders, primary screen, biochemical, small-molecule microarray, 635 nm fluorescence (AID 1126).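 Note: printed compound slides probed with Chrdl2 protein at 4 µg/mL for 1 h at 4 C; score merges 667 nm emission intensity with signal to noise over three replicate slides.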 Conditions: small-molecule microarray binding, fluorescence 635 nm; higher = more signal.
The target of assay [8] is Concanavalin-A (Canavalia ensiformis) (UniProt P02866). The experiment in a line: ConA small-molecule binders, primary screen, artefact control for SMM control protein annotation, biochemical, small-molecule microarray, Alexa647 label, 635 nm (AID 1127).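 Note: z combines 667 nm emission intensity with signal-to-noise across three replicate slides.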 The note with it: ConA-A647 binding fluorescence, higher = more signal.
Assay [9] is described as follows: anti-His antibody binders, primary screen, artefact control for SMM control protein annotation, biochemical, small-molecule microarray, 635 nm fluorescence (AID 1128).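 Note: score merges feature fluorescence with signal-to-noise for each printed compound spot.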 Conditions: anti-His Alexa647 antibody binding, higher = more signal.
Assay [10] deals with Human papillomavirus type 1a E7 protein (residues 1-88). The experiment in a line: HPV1a E7 small-molecule binders, primary screen, biochemical, small-molecule microarray, residues 1-88, 635 nm (AID 1129). Conditions: small-molecule microarray binding, fluorescence 635 nm; higher = more signal.
Assay [11] deals with Focal adhesion kinase 1 (Homo sapiens) (UniProt Q05397). As to the kind of experiment: small-molecule microarray binders of FAK, primary screen, biochemical, 635/667 nm fluorescence, BSA, DTT (AID 1130).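 Note: composite of spot emission at 667 nm and signal to noise over triplicate slides.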 Conditions: PTK2 binding, 635 nm fluorescence, higher = more signal.
Assay [12] relates to Fibrinogen (Alexa647-labelled). As to the kind of experiment: fibrinogen binders on compound microarrays, profiling panel, artefact control for SMM control-protein annotation, biochemical, small-molecule microarray, 635/667 nm fluorescence (AID 1131).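 Note: z-score merges 667 nm fluorescence with per-spot signal-to-noise over triplicate slides.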 Conditions: fibrinogen-A647 binding fluorescence, higher = more signal.
Assay [13] concerns the target Follistatin (Homo sapiens) (UniProt P19883). As to the kind of experiment: follistatin binders on small-molecule microarrays, primary screen, biochemical, small-molecule microarray, 635/667 nm fluorescence (AID 1132). Conditions: FST binding, 635 nm fluorescence, higher = more signal.
For assay [14], the target named is Fibroblast growth factor 2 (Homo sapiens) (UniProt P09038). As to the kind of experiment: FGF2 binders on small-molecule microarrays, primary screen, biochemical, small-molecule microarray, 635/667 nm fluorescence (AID 1133). The note with it: small-molecule microarray binding, FGF2, fluorescence 635/667; higher = more signal.
Assay [15] is described as follows: mitochondrial membrane potential change in A549 cells, profiling panel, cell-based, JC-1 fluorescence, basal, 24 h, 100 nL (AID 1138).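 Note: A549 lung adenocarcinoma cells under basal conditions with no added stimulus; test concentration not given here.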 Conditions: higher = more signal.
The next assay deals with Lefty1. The experiment in a line: Lefty1 binders on small-molecule microarrays, primary screen, biochemical, small-molecule microarray, 635/667 nm fluorescence (AID 1139). The note with it: small-molecule microarray binding, fluorescence 635/667; higher = more signal.
Assay [16] has as its system wheat germ agglutinin (Triticum aestivum), Alexa647-labelled. The experiment in a line: wheat germ agglutinin binders on compound microarrays, profiling panel, artefact control for SMM control-protein annotation, biochemical, small-molecule microarray, 635/667 nm fluorescence (AID 1140).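 Note: score merges 667 nm feature emission with signal to noise over triplicate slides.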 The note with it: WGA-A647 binding, 635 nm fluorescence, higher = more signal.
Assay [17] addresses Luciferin 4-monooxygenase (Photinus pyralis) (UniProt P08659). As to the kind of experiment: firefly luciferase enzyme inhibitors, primary screen, biochemical, luminescence, purified enzyme, 2006 set (AID 1141).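 Note: cell-free assay with purified firefly luciferase at 100 ng per well in PBS; test concentration not given here.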 Conditions: SteadyGlo luminescence, 30 min, higher = more signal, called active from +8 up or from −8 down.

Active and inactive are the calls of the source.

Concanavalin-A (Canavalia ensiformis), sequence (P02866 whole entry, looked up): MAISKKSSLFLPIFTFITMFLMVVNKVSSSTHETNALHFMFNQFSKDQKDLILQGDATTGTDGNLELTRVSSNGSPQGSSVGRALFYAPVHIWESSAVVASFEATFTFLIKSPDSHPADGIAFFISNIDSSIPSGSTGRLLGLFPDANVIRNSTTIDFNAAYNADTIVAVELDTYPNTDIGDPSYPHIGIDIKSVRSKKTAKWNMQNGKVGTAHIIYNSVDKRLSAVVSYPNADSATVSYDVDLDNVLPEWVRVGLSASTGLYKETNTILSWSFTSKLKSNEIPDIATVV
Luciferin 4-monooxygenase (Photinus pyralis), sequence (P08659 whole entry, looked up): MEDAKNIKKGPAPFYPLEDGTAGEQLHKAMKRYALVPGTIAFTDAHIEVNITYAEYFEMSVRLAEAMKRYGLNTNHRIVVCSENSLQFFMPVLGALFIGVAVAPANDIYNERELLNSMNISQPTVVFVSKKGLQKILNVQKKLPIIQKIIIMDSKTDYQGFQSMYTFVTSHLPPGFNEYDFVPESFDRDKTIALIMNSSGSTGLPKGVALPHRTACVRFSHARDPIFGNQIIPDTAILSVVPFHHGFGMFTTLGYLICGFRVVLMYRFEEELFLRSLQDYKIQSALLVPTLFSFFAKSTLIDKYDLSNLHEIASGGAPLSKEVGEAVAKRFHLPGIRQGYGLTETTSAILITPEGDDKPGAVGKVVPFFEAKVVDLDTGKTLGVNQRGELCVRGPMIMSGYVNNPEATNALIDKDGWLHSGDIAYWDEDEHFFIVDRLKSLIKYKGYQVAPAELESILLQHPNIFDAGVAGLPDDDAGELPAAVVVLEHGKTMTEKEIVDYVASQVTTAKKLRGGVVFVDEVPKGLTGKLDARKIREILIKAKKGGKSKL
Albumin (Bos taurus), sequence (P02769 whole entry, looked up): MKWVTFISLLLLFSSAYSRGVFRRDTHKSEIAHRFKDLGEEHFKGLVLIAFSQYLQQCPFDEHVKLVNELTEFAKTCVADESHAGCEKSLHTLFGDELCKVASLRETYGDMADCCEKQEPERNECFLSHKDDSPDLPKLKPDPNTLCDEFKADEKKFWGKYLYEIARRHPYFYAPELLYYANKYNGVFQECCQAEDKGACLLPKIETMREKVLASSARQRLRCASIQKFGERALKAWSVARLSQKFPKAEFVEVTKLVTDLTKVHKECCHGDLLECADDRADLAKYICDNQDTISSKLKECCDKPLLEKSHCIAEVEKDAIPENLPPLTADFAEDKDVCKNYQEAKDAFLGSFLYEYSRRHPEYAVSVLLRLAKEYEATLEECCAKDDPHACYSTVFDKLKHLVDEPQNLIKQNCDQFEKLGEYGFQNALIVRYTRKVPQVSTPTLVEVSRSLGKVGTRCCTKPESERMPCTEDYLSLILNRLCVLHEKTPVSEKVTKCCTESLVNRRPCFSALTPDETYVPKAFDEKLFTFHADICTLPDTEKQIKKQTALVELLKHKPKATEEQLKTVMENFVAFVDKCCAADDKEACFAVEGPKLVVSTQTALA
Focal adhesion kinase 1 (Homo sapiens), sequence (Q05397 whole entry, looked up): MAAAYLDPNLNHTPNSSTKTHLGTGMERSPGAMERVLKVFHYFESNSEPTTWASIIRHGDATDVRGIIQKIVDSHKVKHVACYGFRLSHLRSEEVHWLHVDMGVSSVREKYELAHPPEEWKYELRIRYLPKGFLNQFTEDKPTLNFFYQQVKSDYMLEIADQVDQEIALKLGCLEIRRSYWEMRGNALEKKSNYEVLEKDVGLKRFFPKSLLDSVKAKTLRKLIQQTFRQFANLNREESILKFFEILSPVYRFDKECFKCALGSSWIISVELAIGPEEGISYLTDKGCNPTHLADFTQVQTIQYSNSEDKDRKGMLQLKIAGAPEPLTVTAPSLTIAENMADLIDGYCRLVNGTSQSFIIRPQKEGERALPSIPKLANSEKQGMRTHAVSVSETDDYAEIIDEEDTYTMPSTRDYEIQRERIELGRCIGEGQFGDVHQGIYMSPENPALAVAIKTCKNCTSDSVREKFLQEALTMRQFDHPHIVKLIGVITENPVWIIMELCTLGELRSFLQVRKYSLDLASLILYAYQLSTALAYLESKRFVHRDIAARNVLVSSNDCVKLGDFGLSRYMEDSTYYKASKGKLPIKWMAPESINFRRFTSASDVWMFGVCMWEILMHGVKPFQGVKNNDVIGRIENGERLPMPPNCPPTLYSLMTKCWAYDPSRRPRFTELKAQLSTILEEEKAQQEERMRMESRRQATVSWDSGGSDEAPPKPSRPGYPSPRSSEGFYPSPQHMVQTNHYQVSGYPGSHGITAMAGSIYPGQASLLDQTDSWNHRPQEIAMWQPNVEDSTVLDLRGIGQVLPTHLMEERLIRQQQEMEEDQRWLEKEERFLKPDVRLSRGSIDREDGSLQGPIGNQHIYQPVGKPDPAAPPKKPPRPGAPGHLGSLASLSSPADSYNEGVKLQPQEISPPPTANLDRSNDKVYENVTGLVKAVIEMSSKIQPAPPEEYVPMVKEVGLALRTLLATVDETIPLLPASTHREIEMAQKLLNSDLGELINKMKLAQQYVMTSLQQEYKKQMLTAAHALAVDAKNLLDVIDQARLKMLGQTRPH
Follistatin (Homo sapiens), sequence (P19883 whole entry, looked up): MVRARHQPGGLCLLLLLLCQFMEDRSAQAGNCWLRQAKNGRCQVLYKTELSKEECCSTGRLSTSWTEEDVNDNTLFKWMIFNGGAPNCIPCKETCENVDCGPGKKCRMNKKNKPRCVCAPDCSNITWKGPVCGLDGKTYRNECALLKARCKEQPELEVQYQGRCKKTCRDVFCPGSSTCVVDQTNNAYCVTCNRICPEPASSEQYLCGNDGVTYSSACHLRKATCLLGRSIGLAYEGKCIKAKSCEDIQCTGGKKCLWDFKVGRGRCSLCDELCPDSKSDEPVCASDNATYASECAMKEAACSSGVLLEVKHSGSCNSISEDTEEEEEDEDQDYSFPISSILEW
Fibroblast growth factor 2 (Homo sapiens), sequence (P09038 whole entry, looked up): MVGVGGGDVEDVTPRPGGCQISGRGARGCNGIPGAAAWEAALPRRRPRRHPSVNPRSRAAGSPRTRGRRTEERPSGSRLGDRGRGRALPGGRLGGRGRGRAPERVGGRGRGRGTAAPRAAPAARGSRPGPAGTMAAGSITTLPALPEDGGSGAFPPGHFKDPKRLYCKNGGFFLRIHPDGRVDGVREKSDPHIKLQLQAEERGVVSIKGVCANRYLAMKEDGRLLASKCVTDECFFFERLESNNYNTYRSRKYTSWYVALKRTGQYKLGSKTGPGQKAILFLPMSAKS

On to `C=C(COC)/C(=C/C[C@H](OC(C)=O)c1cccc(OCCO)c1)c1cc(C(=O)OC)ccc1OC`, for which the composite z-score in the assay with Albumin (Bos taurus) was -0.169; in assay [2], -0.0414; in [3], -0.0649; in assay [4], 0.656; in assay [5], 0.193; in [6], -0.219. The composite z-score in the assay on Sam68 (KHDRBS1) was 0.705; in assay [7] it was 1.25; in assay [8] it was -0.0821; in assay [9], 0.349; in assay [10], -0.131; in assay [11] it was -0.402. The composite z-score in assay [12] was -0.488; in assay [13], 1.51; in [14] it was 1.4; in the assay with Lefty1 it was 1.72; in assay [16], -1.08. Further, the composite Z-score in assay [1] is 0.211 (inactive). The figures for the z-score in assay [15] and in assay [17] were -0.0205 and -0.727 (inactive), respectively.

As to `CCOC(=O)C[C@H]1[C@H](OC(=O)c2cc3ccccc3oc2=O)[C@@H](NC(=O)c2ccccc2)c2cc(OCCCO)ccc2N1C(=O)Cc1ccc(OC)cc1`, the composite z-score in the assay with Albumin (Bos taurus) was -0.0029; in [2] it was 0.0488; in [3] it was -0.0578; in [4] it was 0.467; in assay [5] it was 0.257; in assay [6] it was 0.324. In addition, the composite z-score in the assay with Sam68 (KHDRBS1) is 0.382; in [7], 0.357; in [8] it was 0.773; in [9], -0.657; in assay [10] it was 0.345; in [11] it was 0.5. The composite z-score in assay [12] stood at 0.465; in assay [13] it was 0.856; in assay [14], 0.948; with Lefty1 it was 0.584; in assay [16], 0.247. In addition, in [1], the composite Z-score is -0.0478 (inactive). For the same compound, the z-score in assay [15] is -0.42; in assay [17], -0.243 (inactive).

In the case of `CCOC(=O)C[C@H]1[C@H](OC(=O)c2ccc(C(=O)c3ccccc3)cc2)[C@@H](NC(=O)Cc2ccc(OC)cc2)c2cc(OCCCO)ccc2N1C(=O)Cc1ccc(OC)cc1`, the composite z-score was 0.602 in the assay with Albumin (Bos taurus); 0.0397 in assay [2]; -0.0505 in assay [3]; 0.0899 in assay [4]; 0.954 in [5]; 0.397 in assay [6]. Further, the composite z-score was 1.05 in the assay on Sam68 (KHDRBS1); -0.49 in assay [7]; 1.01 in assay [8]; 0.0446 in assay [9]; 1.07 in assay [10]; 0.551 in [11]. The composite z-score is 0.729 in assay [12]; 0.295 in assay [13]; -0.078 in assay [14]; 0.607 in the assay on Lefty1; 0.855 in assay [16]. Further, in assay [1], the composite Z-score was -0.333 (inactive). The z-score in assay [15] was 2.88; in assay [17], -0.927 (inactive).

For `Cc1ccc(S[C@]2(C(=O)NCCN3CCOCC3)CC(=O)N(Cc3cc(C(F)(F)F)cc(C(F)(F)F)c3)[C@@H]2c2ccc(CO)cc2)cc1`, the composite z-score in the assay with Albumin (Bos taurus) was 0.0152; in assay [2], -0.304; in assay [3], -0.0846; in assay [4], 0.78; in assay [5] it was 0.244; in assay [6] it was 0.248. Further, the composite z-score with Sam68 (KHDRBS1) is -0.142; in [7] it was -1.01; in [8], -0.664; in [9] it was -1.03; in assay [10], 0.624; in [11] it was 0.151. Besides, the composite z-score is -0.899 in [12]; -1.09 in assay [13]; -1.21 in assay [14]; -1.1 in the assay on Lefty1; -1.54 in [16]. Also, the composite Z-score in assay [1] is -0.654 (inactive). Besides, the z-score is 1.59 in [15] and -0.682 (inactive) in assay [17].

In the case of `C=C(CCCC)/C(=C/C[C@H](OC(=O)c1ccncc1)c1ccc(CO)o1)c1cnc2ccccc2c1`, the composite z-score with Albumin (Bos taurus) is 0.295; in assay [2], 0.227; in [3] it was -0.0942; in [4], 0.84; in assay [5], 0.368; in assay [6] it was 0.0647. Also, the composite z-score is 1.3 in the assay on Sam68 (KHDRBS1); 0.699 in [7]; 1.04 in assay [8]; 0.475 in assay [9]; 1.18 in [10]; 0.291 in assay [11]. The composite z-score in [12] came to 0.0311; in assay [13], 1.38; in assay [14] it was 0.722; in the assay with Lefty1, 1.38; in assay [16], 1.28. The composite Z-score in [1] is -0.0961 (inactive). In addition, the z-score in assay [15] was 1.45; in assay [17] it was -2.94 (inactive).
